Only some compounds are listed: those with a hit (about 32% of all), similar ones and a draw of the others.
CYP2C19 activ = cytochrome P450 2C19 (human) activation; P33261; recombinant CYP2C19, luciferin-H EGE luminescence; stronger effect = higher value; 0 = fully inhibited enzyme, 1 = untreated enzyme; activation factor at 5 µM; 96,000 tested, under 10 active; AID 1025;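 active means activation factor of at least 2 at 5 µM in the primary screen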;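 further: 0 = wells with 2.5 mM tranylcypromine and 1 = vehicle-only wells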
CYP2C9 act = increases human cytochrome P450 2C9 activity; P11712; recombinant CYP2C9, luciferin-H conversion, luminescence; stronger effect = higher value; factor 1 = untreated enzyme, 0 = blocked; activation factor at 5 µM; 96,000 compounds, 1.4% hits;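 active means activation factor of 2 or more for CYP2C9 at a 5 µM dose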;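 further: 0 = sulfaphenazole-blocked wells and 1 = vehicle-only wells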
Target sequence (P11712 whole entry, looked up): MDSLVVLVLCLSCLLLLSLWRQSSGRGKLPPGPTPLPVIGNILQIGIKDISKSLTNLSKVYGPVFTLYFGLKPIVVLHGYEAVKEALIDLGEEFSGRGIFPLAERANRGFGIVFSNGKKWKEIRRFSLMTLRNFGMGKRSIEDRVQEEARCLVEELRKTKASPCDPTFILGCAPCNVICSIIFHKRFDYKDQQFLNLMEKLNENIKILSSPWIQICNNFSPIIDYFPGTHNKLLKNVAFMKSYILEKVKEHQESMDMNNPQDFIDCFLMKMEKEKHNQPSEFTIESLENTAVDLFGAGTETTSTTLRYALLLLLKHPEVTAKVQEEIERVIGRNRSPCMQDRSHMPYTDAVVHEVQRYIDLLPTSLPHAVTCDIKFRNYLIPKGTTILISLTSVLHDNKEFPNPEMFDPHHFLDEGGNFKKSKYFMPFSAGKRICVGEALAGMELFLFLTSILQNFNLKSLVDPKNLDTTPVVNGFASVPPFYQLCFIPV
PostGolgi yeast = growth inhibition of a yeast mutant, post-Golgi transport screen. post-Golgi transport phenotypic cell assay. inhibition, % at 10 µM. 98,000 compounds, 0.9% hits. AID 739;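 further: yeast cells grown in 1536-well plates; yeast grown about 18 h at 30C before absorbance read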
CYP2C9 inhib = blocks human cytochrome P450 2C9. P11712. CYP2C9 Supersomes, luciferin-H conversion, luminescence. inhibition, % at 5 µM. 96,000 compounds, 20% hits. AID 777;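 active means blocking of liver enzyme CYP2C9 beyond about 50% at 5 µM, limit read from the data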
CYP2C19 inhib = inhibitors of human CYP2C19; CYP2C19 Supersomes, luciferin-H EGE luminescence, 30 min; inhibition, % at 5 µM; 96,000 compounds, 21% hits;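 active means CYP2C19 inhibition above a set limit at 5 µM in the primary screen, cut at about 50% in these data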;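 further: plate controls were negative control wells for no effect and 2.5 mM tranylcypromine positive control for full effect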
PostGolgi ctrl = yeast control strain growth, post-Golgi counter-screen. efflux-deficient yeast background strain, growth absorbance A615, 16 h. inhibition, % at 10 µM. 98,000 compounds, 5% hits
An asterisk follows results filed as active; / = no result given. Unless noted, no stated cut-off is given here; in the data, active means inhibition above about 30%; inactive means the rest.

SMILES	CYP2C19 activ	CYP2C9 act	PostGolgi yeast	CYP2C9 inhib	CYP2C19 inhib	PostGolgi ctrl
CCCC(=O)Nc1nnc(CC(=O)N2CCCC2)s1	0.9	1.2	0	-21	5	4
Cc1cc(C)n(C2CCCCC2OC(=O)c2ccccc2)n1 (stereo not given)	0.5	0.8	2	19	53*	12
O=C(CSCc1ccccc1)N1CCN(c2ccc(F)cc2)CC1	0.5	0.8	3	21	49	10
COc1ccc(OC(C)C(=O)N2CCN(c3ccccn3)CC2)cc1 (stereo not given)	0.8	0.7	2	30	21	3
COc1cc(CNn2nnnc2N)ccc1OCC(=O)NC(C)(C)C	1.1	1	-10	-5	-11	10
Cc1c(Br)cc(C(=O)N2CCCC2)c(C)c1C	0.1	1.9	0	-91	92*	3
O=C1c2cccnc2C(=O)N1C1CCCCC1	0.9	0.9	-1	13	11	6
COc1ccc(C(=O)NN(c2ccccc2)c2ccccc2)cc1	0.8	0.9	1	13	16	9
O=C(Nc1ccc(F)cc1)N1CCC(c2nc3c(nnn3Cc3cccc(Cl)c3)c(=O)[nH]2)CC1	0.6	0.3	0	66*	35	13
CCOc1cc(CNc2cccc3ccccc23)cc(Br)c1OCC(=O)NC(C)(C)C	0.3	0.3	-1	70*	65*	3
CSc1ccc(CNc2ccccn2)cc1	0.4	0.9	2	14	63*	9
Cc1cc(C)n(C(=O)CNC(=O)CCc2ccccc2)n1	0.9	1.9	0	-87	9	17
COCCn1nnnc1C(c1ccccc1)N1CCN(C)CC1 (stereo not given)	1	1	3	-2	3	2
O=C(Nc1nccs1)c1cccc(NC(=O)C2CC2)c1	0.8	0.7	3	30	18	1
Cc1cc(C)c2c(c1)NC(=O)C2(O)CC(=O)c1cccs1 (stereo not given)	0.5	1.3	-14	-32	54*	-11
COC(=O)c1c(-c2cccc(OC)c2)csc1N	0.7	1.1	-7	-11	27	8
Cc1csc(NC(=O)CSc2nnc(-c3ccccn3)n2-c2ccc(C)c(C)c2)n1	1	0.8	4	19	1	1
Cc1ccccc1N=C(NOCc1ccccc1)c1nonc1N	/	/	10	/	/	36*
O=C1c2ccccc2C(O)(c2ncc[nH]2)N1C1CCCCC1 (stereo not given)	1.1	1.1	15	-9	-6	3
COc1ccc(CCC(=O)Nc2nc3c(s2)CN(C)CC3)cc1OC	0.8	0.9	-7	9	19	14
CCn1c(SCC(=O)Nc2cccc(C(C)=O)c2)nnc1C(C)C	0.9	0.9	-3	11	9	5
O=c1c2cc3c(cc2[nH]c(=S)n1Cc1ccco1)OCO3	0.2	0.9	-2	11	78*	0
CSCc1c(C(=O)NC2CCCc3ccccc32)oc2ccccc12 (stereo not given)	1.2	0.4	-3	55*	-15	30
CCN(CC)S(=O)(=O)c1ccc(C(=O)Nc2cc(C)cc(C)c2)cc1	0.8	1.1	-12	-14	17	-4
Cc1ccc(S(=O)(=O)NC(=O)c2cc(C)n(CCCn3ccnc3)c2C)cc1	0.5	0.1	-3	90*	54*	7
SMILES	CYP2C19 activ	CYP2C9 act	PostGolgi yeast	CYP2C9 inhib	CYP2C19 inhib	PostGolgi ctrl
O=S1(=O)C=CC(Nc2ccccc2)C1 (stereo not given)	1	1	2	-2	-4	16
O=C1CN(C(=O)c2ccc(Br)o2)C(c2ccccc2)c2cc(Br)ccc2N1 (stereo not given)	0	0	-12	100*	96*	22
Cc1nn(C(C)C(=O)Nc2ccc(Cl)cn2)c(C)c1[N+](=O)[O-] (stereo not given)	0.3	0.8	-8	22	74*	2
CCOC(=O)C1CCCN(C(=S)Nc2cc(C)cc(C)c2)C1 (stereo not given)	0.3	0.9	4	13	70*	1
Cc1ccc(NCc2ccccc2O)cc1	0.3	0.9	-9	12	66*	13
CC(C)CN1C(=O)c2ccc(NC(=O)c3cccs3)cc2C1=O	0.8	0.7	-3	29	23	6
O=C(Nc1cccc2cccc(NC(=O)c3ccco3)c12)c1ccco1	0.3	1	11	-4	69*	-1
O=[N+]([O-])c1ccccc1C1Nc2cccc3cccc(c23)N1	0	0.3	-27	70*	99*	-2
COc1ccc2cc3cc(C(=O)NCc4ccc5c(c4)OCO5)oc3nc2c1	0.6	0.4	5	64*	35	3
CC(C)[C@H](NC(=O)c1ccco1)C(=O)OCC(=O)N1CCc2ccccc21	0.6	0.1	-6	87*	41	5
COCCNS(=O)(=O)c1ccc(-c2ccc(S(=O)(=O)NCCOC)cc2)cc1	/	/	-3	/	/	5
CCC(c1nnnn1Cc1ccc(F)cc1)N1CCN(C2CCCCC2)CC1 (stereo not given)	0.9	0.9	3	14	8	1
O=[N+]([O-])c1ccc(NCCNc2ccc(Cl)nn2)cc1	0.8	0.8	-2	18	22	13
COc1cc(CNc2ncn[nH]2)cc(Br)c1OC	0.6	0.8	-28	16	36	7
Cc1csc(NC(=O)CCS(=O)(=O)c2ccc(Br)cc2)n1	0.6	0.1	-8	85*	42	11
CCOC(=O)/C(C#N)=C/NC(=O)NC(C)(C)C	0.7	0.8	-5	20	34	-2
COc1cc(S(=O)(=O)NCC2CCCO2)c(OC)cc1Cl (stereo not given)	0.3	1	1	2	66*	1
Cc1nn(CC(=O)O)c2ccccc12	1.2	0.8	25	23	-15	-1
Cc1ccccc1CS(=O)(=O)CCC(=O)NCCN1CCN(c2cccc(Cl)c2)CC1	0.8	0.8	15	25	21	1
CCOc1ccc(Nc2oc(-c3ccc(Cl)cc3)nc2C#N)cc1	0.7	0.6	2	38	34	-2
Cc1ccccc1-c1nc(S(=O)(=O)c2ccc(Br)cc2)c(NCc2cccnc2)o1	0.2	0.3	0	66*	82*	31*
CN(C)c1nc(Nc2ccccc2)nc(Oc2ccc(=O)[nH]n2)n1	/	/	4	/	/	1
CC(C)(C)SCCNC(=O)COc1ccccc1	0.7	0.9	1	13	29	-4
CCCS(=O)(=O)c1nnnn1-c1cccc(OC)c1	0.6	1.1	55*	-12	37	29
COc1ccc(OC)c(C(c2nnnn2CCC(C)C)N2CCN(C(=O)c3ccco3)CC2)c1 (stereo not given)	0.3	0.3	26	74*	67*	12
COc1ccc(-c2cc(C(=O)N3CC4(C)CC3CC(C)(C)C4)no2)cc1OC (stereo not given)	1	0.8	7	16	1	16
Cn1c(SCc2ccccc2)nnc1-c1c[nH]c2ccccc12	0.5	0.6	-4	44	49	12
N=C1C(c2nc(-c3ccc(F)cc3)cs2)=C(O)CN1Cc1ccc(Cl)cc1	0.5	0.5	-2	53*	45	7
COC(=O)c1cc(C)sc1NC(=O)c1cccnc1	1.2	1.2	3	-20	-15	20
CCOc1cc2[nH]c(=S)n(CCC(=O)NCc3ccc(OC)cc3)c(=O)c2cc1OCC	1	0.3	-6	73*	3	10

Bioassay records: PubChem BioAssay, several laboratories
